# High-throughput results: PubChem, The Scripps Research Institute Molecular Screening Center
# CHO-K1 Ca antag = counter-screen for M1 antagonists: effect in parental CHO-K1 cells; ATP-induced calcium, Fluo-8 fluorescence; 0.6% of 360,000 active; inhibition, % at 3 µM;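 active = inhibition above a per-plate cutoff, the plate's mean sample inhibition plus 3 SD, cut at about 24% in these data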;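 also: 0% = DMSO plus EC80 ATP and 100% = DMSO alone without ATP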
# CHRM1 PAM = positive allosteric modulators of human M1 muscarinic receptor | P11229 | CHO-K1 hM1, Fluo-8 calcium fluorescence, ACh EC20; 0% = ACh EC20, 100% = maximal ACh | activation, % at 3 µM | 0.088% of 360,000 active | AID 588819; in the data active = activation above about 19%, passing the limit was not always enough
# Target sequence (P11229 whole entry, looked up): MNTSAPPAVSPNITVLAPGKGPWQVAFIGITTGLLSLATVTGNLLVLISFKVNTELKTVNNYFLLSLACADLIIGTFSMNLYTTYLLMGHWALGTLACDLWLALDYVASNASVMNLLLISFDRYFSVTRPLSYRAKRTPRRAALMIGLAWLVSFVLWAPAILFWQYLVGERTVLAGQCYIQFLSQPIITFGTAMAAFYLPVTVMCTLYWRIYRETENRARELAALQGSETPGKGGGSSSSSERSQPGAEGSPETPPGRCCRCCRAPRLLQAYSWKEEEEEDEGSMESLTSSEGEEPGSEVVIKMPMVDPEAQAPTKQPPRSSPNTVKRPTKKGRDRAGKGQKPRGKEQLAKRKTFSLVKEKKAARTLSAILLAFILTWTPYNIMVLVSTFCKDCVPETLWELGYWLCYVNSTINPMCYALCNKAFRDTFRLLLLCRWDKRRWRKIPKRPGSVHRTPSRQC
# M1 PAM parental = M1 PAM counterscreen hit in parental CHO-K1 cells; ATP EC20, Fluo-8 calcium fluorescence; 0% at ATP EC20, 100% at ATP max; activation, % at 3 µM; 0.02% of 360,000 active; AID 602247;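 active = activation above the run cutoff, the mean activation of all test compounds plus 3 SD, cut at about 40% in these data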;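 also: peak over basal fluorescence ratio in a 140 s read after ATP addition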
# M1 antag = blocks human M1 muscarinic receptor | CHO-K1 hM1, Fluo-8 calcium fluorescence, ACh EC80 antagonist | 1.3% of 360,000 active | P11229 | AID 588852 | inhibition, % at 3 µM;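 active = percent inhibition above its own plate's cutoff, namely the mean of that plate's compound wells plus 3 SD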;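 also: peak over basal fluorescence ratio during 140 s after agonist addition; 0% = ACh EC80 plus DMSO and 100% = DMSO alone without agonist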
# CHRM1 agonist = agonists of human M1 muscarinic receptor | P11229 | CHO-K1 hM1, Fluo-8 calcium fluorescence, agonist mode; 0% DMSO, 100% acetylcholine EC100 | activation, % at 3 µM | 0.33% of 360,000 active | AID 588814;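 active = activation above the run's mean compound activation plus 3 SD, cut at about 16% in these data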;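 also: peak over basal fluorescence ratio within a 140 s kinetic read after compound addition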
# CHO-K1 Ca ag = nonselective activator or artifact in parental CHO-K1 cells | Fluo-8 calcium fluorescence; scaled to maximal ATP response, vehicle zero | activation, % at 3 µM | 0.48% of 360,000 active; in the data active = activation above about 15%;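 also: untransfected CHO-K1 host cells lacking M1 receptor as counterscreen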
# * hit, by the source's call; / = no result given. An excerpt weighted towards active compounds, which were near 2.3% of everything screened.
SMILES,CHO-K1 Ca antag,CHRM1 PAM,M1 PAM parental,M1 antag,CHRM1 agonist,CHO-K1 Ca ag
OC(COC(c1ccccc1)c1ccccc1)CN1CCCCC1 (stereo not drawn),6.1,-3.7,-0.2,-12.2,-7.2,-0.2
Cc1cc(NC(=O)CSc2cc(Cl)ccc2Cl)n(-c2ccccc2)n1,25.1*,-6.5,-3.7,0.8,-7.8,2.6
COc1ccc(N(C)S(=O)(=O)c2cccc(C(=O)Nc3nc4ccccc4[nH]3)c2)cc1,-6.8,-15.4,-13.1,34.5*,-4.4,7.8
CCOC(=O)C1=C(NC(=S)NC(=O)c2ccccc2)c2ccccc2CC1C(C)C (stereo not drawn),-12.8,2.0,10.0,-20.3,-1.7,1.7
COCCCN1CCN(C2Cc3ccccc3Sc3ccc(Cl)cc32)CC1 (stereo not drawn),0.1,-23.2,21.0,47.5*,-6.0,7.5
O=S(=O)(/N=S1/CC=CCN1S(=O)(=O)c1ccccc1)c1ccccc1 (stereo not drawn),10.3,11.5,4.8,-11.1,20.7*,11.9
O=C1NC(=O)C(c2ccccc2)(c2ccccn2)N1 (stereo not drawn),-7.0,8.2,15.2,-3.7,-4.8,1.5
CCc1nonc1NC(=O)c1oc2ccc(C)cc2c1C,0.8,-9.2,-5.8,44.8*,-5.2,-0.2
CCc1cc2c(COC(=O)c3cccc(S(C)(=O)=O)c3)cc(=O)oc2cc1O,-2.1,-6.1,9.8,9.3,-5.6,9.7
CCC(=O)/C=C1/Sc2ccccc2N1CC,-0.2,1.1,15.9,-19.3,-6.5,-0.5
CC(C)=CCN1CCN(Cc2cc(F)ccc2-n2nc(C)cc2C)CC1CCO (stereo not drawn),-0.8,-3.6,12.3,-2.1,-9.0,0.1
CCN(CC(=O)Nc1ccc(NC(C)=O)cc1)C(=O)c1c(C)nn(-c2ccc(F)cc2)c1Cl,-7.1,-11.8,-9.7,29.7,-2.7,4.4
Cn1c(SCC(=O)N2CCN(S(=O)(=O)c3ccccc3)CC2)nc2ccccc21,-12.2,-10.7,-7.0,8.3,-4.9,3.5
COc1ccc(C(=O)c2cnc(/N=C/N(C)C)s2)cc1,33.0*,9.3,-8.3,5.1,0.3,-0.1
COc1ccc(C#Cc2cccc(-c3nc(C(=O)N4CCN(C)CC4)cc4c3[C@H](CCO)N(S(=O)C(C)(C)C)C4)c2)cc1OC (stereo partly drawn),7.4,2.4,-1.6,-11.2,-5.1,4.6
O=C(COC(=O)c1ccc(S(=O)(=O)N2CCCC2)cc1)Nc1cccc(Br)c1,-5.0,-17.2,-17.4,28.7*,-4.0,2.0
COc1ccc(CC(=O)Nc2ccc(S(=O)(=O)Nc3cc(C)nc(C)n3)cc2)cc1OC,-10.9,6.9,6.3,-13.3,-2.5,1.1
CCOCCc1nnc(NC(=O)C2CC(=O)N(c3ccc(OCC)cc3)C2)s1 (stereo not drawn),-11.8,6.1,5.7,-3.9,-3.7,0.1
C=CCn1c(C(C)C)nc2ccccc21,4.7,2.1,5.0,1.5,-2.3,17.6*
CCN=C1SC(C(=O)Nc2cccc(C)c2)CC(=O)N1CC (stereo not drawn),15.2,-10.5,5.4,32.9*,3.1,4.3
COc1ccc(C2=NOC(C(=O)NCc3cccs3)C2)cc1 (stereo not drawn),-5.2,7.0,16.6,55.7*,-2.2,0.6
N#C/C(=C\c1ccc(N2CCCCC2)o1)C(=O)Nc1cccc(Br)c1,58.2*,-22.7,-13.9,66.2*,68.2*,54.5*
O=P1(O)CC2=C(CC=CC2)C1,-7.9,12.8,23.0,-19.7,-1.8,0.3
CCN=C1SC(C(=O)Nc2cc(Cl)cc(Cl)c2)CC(=O)N1CC (stereo not drawn),-14.5,5.9,16.9,-9.9,-3.6,0.5
CCc1nc2ccc(C(=O)NCCCn3ccnc3)cn2c1N(CC)C(=O)NCCc1ccccc1,-1.7,5.3,6.0,-10.7,-4.1,-0.1
SMILES,CHO-K1 Ca antag,CHRM1 PAM,M1 PAM parental,M1 antag,CHRM1 agonist,CHO-K1 Ca ag
Cc1ccc2c(c1)N(C(=O)CCC(=O)N1CCN(c3ccccn3)CC1)CCO2,10.2,-7.3,-9.3,36.5*,-7.6,0.3
CCOC(=O)/C(=C/C=C1\Sc2ccccc2N1CC)C(C)=O,27.7*,-15.6,-17.2,20.8,19.0*,18.1*
COc1ccc(NC(=O)CN(C)C(=O)c2cc(-c3ccc(Cl)cc3)nc3ccccc23)cc1,7.6,-4.5,3.5,19.9,-4.0,8.3
O=C(COc1ccc(Br)cc1CNCCc1ccccc1)NCc1ccccc1,0.9,-16.1,0.7,36.2*,-3.0,4.7
COc1ccccc1NC(=O)CN1CCN(C2c3ccccc3-c3ccccc32)CC1,-27.8,-0.3,48.0*,3.5,6.1,4.2
CCc1nc2c(OCCOc3ccc(F)cc3)cccn2c1N(C=O)Cc1ccccc1,-3.5,-4.0,3.9,6.0,-7.1,2.8
O=C(Nc1ccccc1)Nc1nnc([C@@H]2C[C@H](O)[C@@H](CO)O2)s1,-7.6,3.1,8.4,-6.4,-2.6,0.3
CCCCN1CCCCC1C(=O)Nc1c(C)cc(C)cc1C (stereo not drawn),30.5*,7.7,0.0,8.5,-4.5,-0.3
CC(OC(=O)c1ccc(S(C)(=O)=O)c([N+](=O)[O-])c1)C(=O)NC1C2CC3CC(C2)CC1C3 (stereo not drawn),7.5,-3.5,5.3,7.5,-0.7,0.1
COc1ccc(OCCNC(=O)c2cccc(Oc3ccc(C(F)(F)F)cc3[N+](=O)[O-])c2)cc1,25.3*,-10.0,-15.2,6.0,-5.7,-0.2
NC(c1csc(Nc2cc(NCCCO)ncn2)n1)c1ccccc1Cl (stereo not drawn),3.6,-0.2,6.2,-7.4,-3.7,0.2
COc1cc(/C=C/C(=O)NC(C)C)ccc1OCc1ccccc1,-14.6,5.6,23.0,-3.4,-8.4,1.8
COC(=O)C(Sc1ccc(Cl)cc1)C1SC(=S)N(Cc2ccccc2)C1=O (stereo not drawn),-1.1,4.8,11.7,-3.6,-3.1,3.4
CCOc1cc(/C=C2\SC(=S)N(C(C(=O)O)c3ccccc3)C2=O)ccc1O (stereo not drawn),9.4,-1.5,0.3,8.7,19.1*,28.8*
C/C(=C/c1ccccc1)C(=O)N1CCN(c2ccc(F)cc2)CC1,3.8,8.4,16.3,-10.8,4.4,15.7*
OCCCNc1ncnc2c1ncn2[C@H]1CN(Cc2ccc(Cl)cc2)C[C@@H](CO)O1,0.5,16.4,7.2,-8.9,3.7,0.6
CCNC(=O)C1CCCN(C(=O)c2ccc3ccccc3c2)CC1 (stereo not drawn),8.6,12.0,-7.1,-10.4,2.6,-0.2
